# Reference: article PMC7862700, “An all-to-all approach to the identification of sequence-specific readers for epigenetic DNA modifications on cytosine”
# Columns and labels:
# Assay in all cases: DAPPL (digital affinity profiling via proximity ligation, sequencing); 10 mM Tris-HCl pH 7.5, 50 mM NaCl, 1 mM DTT, 4% glycerol, room temperature, 30 min; GST-TFs on glutathione beads, 16-mer random dsDNA library, 0.1% formaldehyde crosslink after washing; high values mean tight binding
# FEV = target: T1, FEV (Homo sapiens, UniProt Q99581 1-238); settings: protein: recombinant; tags: N-terminal GST; dsDNA, one strand shown
# T1 sequence: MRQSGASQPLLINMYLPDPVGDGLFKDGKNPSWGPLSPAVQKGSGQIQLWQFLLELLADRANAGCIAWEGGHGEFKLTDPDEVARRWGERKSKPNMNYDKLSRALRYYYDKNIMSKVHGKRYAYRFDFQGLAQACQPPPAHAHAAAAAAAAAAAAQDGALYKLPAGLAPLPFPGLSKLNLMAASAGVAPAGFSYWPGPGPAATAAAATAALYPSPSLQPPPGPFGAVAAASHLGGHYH
# Outline: (§1)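 After expression in yeast as GST fusions, human transcription factors were bound to glutathione beads, DNA-barcoded and mixed with a tag-only sample. The pools were incubated with 200 nmole of a 16-mer random double-stranded DNA library in Tris/NaCl/DTT/glycerol buffer (30 min, room temperature), washed and crosslinked with 0.1% formaldehyde. Proximity ligation with BsaI/T4 ligase ran for 1 h at 37 °C, before PCR amplification and sequencing on an Illumina NextSeq500. Binding signal is a hexamer's read frequency for a factor divided by its frequency for the tag-only sample.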
# ETV5 = ETV5 (Homo sapiens, UniProt P41161 1-510); settings: protein: recombinant; tags: N-terminal GST; dsDNA, one strand shown
# Outline: as §1
# HSF1 = HSF1 (Homo sapiens, UniProt Q00613 1-529); settings: protein: recombinant; tags: N-terminal GST; chain copies: 3; dsDNA, one strand shown
# Outline: as §1
# SPIC = target: T2, SPIC (Homo sapiens, UniProt Q8N5J4 1-248); settings: protein: recombinant; tags: N-terminal GST; dsDNA, one strand shown
# T2 sequence: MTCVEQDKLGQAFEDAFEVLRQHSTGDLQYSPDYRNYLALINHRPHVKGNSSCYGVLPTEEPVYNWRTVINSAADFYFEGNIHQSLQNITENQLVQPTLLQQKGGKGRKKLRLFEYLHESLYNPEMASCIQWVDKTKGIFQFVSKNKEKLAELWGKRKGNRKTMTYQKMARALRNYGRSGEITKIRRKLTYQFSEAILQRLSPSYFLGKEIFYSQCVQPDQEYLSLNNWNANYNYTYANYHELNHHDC
# Outline: as §1
# ELF4 = ELF4 (Homo sapiens, UniProt Q99607 1-663); settings: protein: recombinant; tags: N-terminal GST; dsDNA, one strand shown
# Outline: as §1
# ELK4 = target: T3, ELK4 (Homo sapiens, UniProt P28324-2 1-405); settings: protein: recombinant; tags: N-terminal GST; dsDNA, one strand shown
# T3 sequence: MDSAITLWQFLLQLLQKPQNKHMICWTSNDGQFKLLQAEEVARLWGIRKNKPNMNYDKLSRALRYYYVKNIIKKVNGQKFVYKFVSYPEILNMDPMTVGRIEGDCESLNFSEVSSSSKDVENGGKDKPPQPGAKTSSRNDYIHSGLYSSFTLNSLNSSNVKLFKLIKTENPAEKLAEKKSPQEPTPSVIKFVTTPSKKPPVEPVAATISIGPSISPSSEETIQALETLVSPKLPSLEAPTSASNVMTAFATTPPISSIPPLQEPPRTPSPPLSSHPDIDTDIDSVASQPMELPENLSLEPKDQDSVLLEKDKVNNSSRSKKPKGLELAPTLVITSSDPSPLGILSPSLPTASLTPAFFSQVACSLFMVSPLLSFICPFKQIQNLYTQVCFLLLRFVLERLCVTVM
# Outline: as §1
# ETV2 = target: T4, ETV2 (Homo sapiens, UniProt O00321 1-342); settings: protein: recombinant; tags: N-terminal GST; dsDNA, one strand shown
# T4 sequence: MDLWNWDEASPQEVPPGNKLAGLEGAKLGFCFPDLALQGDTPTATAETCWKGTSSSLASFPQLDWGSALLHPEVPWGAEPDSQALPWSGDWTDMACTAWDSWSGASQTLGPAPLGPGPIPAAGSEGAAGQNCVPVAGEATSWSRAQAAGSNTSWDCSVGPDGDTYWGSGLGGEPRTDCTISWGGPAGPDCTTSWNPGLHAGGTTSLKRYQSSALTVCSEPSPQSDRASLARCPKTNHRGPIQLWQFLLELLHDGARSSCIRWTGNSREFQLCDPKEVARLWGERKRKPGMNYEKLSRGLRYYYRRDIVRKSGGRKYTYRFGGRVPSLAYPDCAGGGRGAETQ
# Outline: as §1
# ELF3 = target: T5, ELF3 (Homo sapiens, UniProt P78545 1-371); settings: protein: recombinant; tags: N-terminal GST; dsDNA, one strand shown
# T5 sequence: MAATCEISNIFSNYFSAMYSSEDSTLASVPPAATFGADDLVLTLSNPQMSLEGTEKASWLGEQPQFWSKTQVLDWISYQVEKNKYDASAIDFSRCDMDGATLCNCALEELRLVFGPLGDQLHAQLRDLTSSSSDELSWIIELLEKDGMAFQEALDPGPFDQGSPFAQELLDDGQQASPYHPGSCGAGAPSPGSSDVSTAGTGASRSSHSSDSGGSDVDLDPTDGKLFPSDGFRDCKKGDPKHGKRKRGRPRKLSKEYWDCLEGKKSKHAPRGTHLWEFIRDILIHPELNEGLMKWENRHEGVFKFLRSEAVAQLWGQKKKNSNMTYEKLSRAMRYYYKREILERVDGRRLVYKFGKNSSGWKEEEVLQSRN
# Outline: as §1
# CRX = CRX (Homo sapiens, UniProt O43186 1-299); settings: protein: recombinant; tags: N-terminal GST; dsDNA, one strand shown
# Outline: as §1
# ETV1 = ETV1 (Homo sapiens, UniProt P50549 1-477); settings: protein: recombinant; tags: N-terminal GST; dsDNA, one strand shown
# Outline: as §1
# ERF = target: T6, ERF (Homo sapiens, UniProt P50548 1-548); settings: protein: recombinant; tags: N-terminal GST; dsDNA, one strand shown
# T6 sequence: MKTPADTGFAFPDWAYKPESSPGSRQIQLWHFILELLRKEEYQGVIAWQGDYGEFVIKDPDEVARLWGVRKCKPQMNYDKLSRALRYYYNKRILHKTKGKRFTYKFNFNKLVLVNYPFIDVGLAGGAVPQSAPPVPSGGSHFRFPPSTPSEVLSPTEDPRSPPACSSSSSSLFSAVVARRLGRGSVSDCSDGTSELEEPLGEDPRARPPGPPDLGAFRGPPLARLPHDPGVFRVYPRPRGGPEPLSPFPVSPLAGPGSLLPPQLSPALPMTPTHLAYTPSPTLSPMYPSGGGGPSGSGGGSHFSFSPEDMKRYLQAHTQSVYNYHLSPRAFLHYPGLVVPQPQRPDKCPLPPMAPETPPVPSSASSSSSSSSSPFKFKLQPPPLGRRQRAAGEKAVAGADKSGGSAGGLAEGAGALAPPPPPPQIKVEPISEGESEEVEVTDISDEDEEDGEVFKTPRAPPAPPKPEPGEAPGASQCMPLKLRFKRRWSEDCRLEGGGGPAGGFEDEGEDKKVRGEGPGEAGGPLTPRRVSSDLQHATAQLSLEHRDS
# Outline: as §1
# ETV3L = target: T7, ETV3L (Homo sapiens, UniProt Q6ZN32 1-361); settings: protein: recombinant; tags: N-terminal GST; dsDNA, one strand shown
# T7 sequence: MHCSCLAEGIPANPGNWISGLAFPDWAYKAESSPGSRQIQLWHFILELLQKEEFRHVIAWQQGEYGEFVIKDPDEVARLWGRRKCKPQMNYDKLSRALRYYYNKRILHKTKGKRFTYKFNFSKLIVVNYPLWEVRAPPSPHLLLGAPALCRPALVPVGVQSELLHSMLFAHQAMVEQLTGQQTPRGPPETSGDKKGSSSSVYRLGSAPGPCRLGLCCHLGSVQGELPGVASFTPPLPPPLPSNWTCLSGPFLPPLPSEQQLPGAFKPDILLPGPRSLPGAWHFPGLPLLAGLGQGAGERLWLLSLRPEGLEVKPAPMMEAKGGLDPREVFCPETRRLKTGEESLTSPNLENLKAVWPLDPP
# Outline: as §1
# ETS2 = target: T8, ETS2 (Homo sapiens, UniProt P15036 1-469); settings: protein: recombinant; tags: N-terminal GST; dsDNA, one strand shown
# T8 sequence: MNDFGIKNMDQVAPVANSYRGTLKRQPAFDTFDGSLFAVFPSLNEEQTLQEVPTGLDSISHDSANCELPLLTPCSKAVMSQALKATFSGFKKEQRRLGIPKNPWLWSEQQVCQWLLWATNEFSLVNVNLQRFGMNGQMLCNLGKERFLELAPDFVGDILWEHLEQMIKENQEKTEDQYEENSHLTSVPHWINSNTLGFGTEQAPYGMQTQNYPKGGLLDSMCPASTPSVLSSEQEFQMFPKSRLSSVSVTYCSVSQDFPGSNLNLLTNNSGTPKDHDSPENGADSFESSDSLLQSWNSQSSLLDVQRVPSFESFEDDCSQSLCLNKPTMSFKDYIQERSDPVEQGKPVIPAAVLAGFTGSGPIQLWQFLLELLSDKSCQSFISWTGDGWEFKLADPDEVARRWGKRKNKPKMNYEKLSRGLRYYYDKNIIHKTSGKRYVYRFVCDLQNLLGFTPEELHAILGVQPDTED
# Outline: as §1
# SPDEF = target: T9, SPDEF (Homo sapiens, UniProt O95238 1-335); settings: protein: recombinant; tags: N-terminal GST; dsDNA, one strand shown
# T9 sequence: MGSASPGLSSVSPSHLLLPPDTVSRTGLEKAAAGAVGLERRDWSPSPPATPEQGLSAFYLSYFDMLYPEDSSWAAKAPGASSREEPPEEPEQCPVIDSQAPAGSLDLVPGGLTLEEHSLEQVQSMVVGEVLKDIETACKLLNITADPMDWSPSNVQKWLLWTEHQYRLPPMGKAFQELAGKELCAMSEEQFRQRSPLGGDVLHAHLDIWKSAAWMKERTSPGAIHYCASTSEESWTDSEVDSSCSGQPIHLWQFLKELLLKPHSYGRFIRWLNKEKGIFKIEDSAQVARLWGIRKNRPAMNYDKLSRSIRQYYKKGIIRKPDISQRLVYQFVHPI
# Outline: as §1
# ETV7 = target: T10, ETV7 (Homo sapiens, UniProt Q9Y603 1-341); settings: protein: recombinant; tags: N-terminal GST; dsDNA, one strand shown
# T10 sequence: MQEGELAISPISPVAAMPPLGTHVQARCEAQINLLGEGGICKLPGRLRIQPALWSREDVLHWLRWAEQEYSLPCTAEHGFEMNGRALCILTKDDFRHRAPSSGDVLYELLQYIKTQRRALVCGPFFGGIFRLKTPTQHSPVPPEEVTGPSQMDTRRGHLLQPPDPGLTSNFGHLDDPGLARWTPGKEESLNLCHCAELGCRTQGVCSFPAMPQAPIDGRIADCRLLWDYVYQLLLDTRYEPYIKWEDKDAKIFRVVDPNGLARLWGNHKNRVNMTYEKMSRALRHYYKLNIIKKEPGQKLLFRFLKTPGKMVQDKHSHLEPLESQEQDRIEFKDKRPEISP
# Outline: as §1
# ELF5 = target: T11, ELF5 (Homo sapiens, UniProt Q9UKW6-2 1-255); settings: protein: recombinant; tags: N-terminal GST; dsDNA, one strand shown
# T11 sequence: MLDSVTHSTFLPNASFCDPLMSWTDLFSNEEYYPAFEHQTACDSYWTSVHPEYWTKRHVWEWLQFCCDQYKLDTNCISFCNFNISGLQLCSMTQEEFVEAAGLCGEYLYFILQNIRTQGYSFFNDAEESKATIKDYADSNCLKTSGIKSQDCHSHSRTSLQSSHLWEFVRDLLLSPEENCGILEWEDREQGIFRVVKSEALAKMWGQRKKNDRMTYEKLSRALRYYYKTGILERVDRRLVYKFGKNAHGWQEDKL
# Outline: as §1
# ETV3 = target: T12, ETV3 (Homo sapiens, UniProt P41162-2 1-143); settings: protein: recombinant; tags: N-terminal GST; dsDNA, one strand shown
# T12 sequence: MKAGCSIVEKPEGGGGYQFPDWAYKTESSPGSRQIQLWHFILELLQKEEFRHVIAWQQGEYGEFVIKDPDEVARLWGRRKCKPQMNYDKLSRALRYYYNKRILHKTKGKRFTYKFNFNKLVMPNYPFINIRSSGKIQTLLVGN
# Outline: as §1
# ETV6 = ETV6 (Homo sapiens, UniProt P41212 1-452); settings: protein: recombinant; tags: N-terminal GST; dsDNA, one strand shown
# Outline: as §1
# HSF1, sequence (Q00613 whole entry): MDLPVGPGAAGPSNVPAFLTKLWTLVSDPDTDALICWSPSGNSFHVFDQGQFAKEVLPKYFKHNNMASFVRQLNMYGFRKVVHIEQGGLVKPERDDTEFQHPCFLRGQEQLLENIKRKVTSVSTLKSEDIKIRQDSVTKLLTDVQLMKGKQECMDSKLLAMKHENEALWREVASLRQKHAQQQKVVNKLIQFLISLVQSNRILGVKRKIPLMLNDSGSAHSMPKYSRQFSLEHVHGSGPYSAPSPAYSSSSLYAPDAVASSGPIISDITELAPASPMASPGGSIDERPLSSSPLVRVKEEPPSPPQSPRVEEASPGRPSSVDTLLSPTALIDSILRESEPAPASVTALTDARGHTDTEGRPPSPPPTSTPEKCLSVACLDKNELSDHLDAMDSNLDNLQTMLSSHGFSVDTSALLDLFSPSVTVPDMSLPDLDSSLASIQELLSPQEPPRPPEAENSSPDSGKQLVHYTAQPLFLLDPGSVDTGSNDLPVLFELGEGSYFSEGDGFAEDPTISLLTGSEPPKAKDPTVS
# ETV1, sequence (P50549 whole entry): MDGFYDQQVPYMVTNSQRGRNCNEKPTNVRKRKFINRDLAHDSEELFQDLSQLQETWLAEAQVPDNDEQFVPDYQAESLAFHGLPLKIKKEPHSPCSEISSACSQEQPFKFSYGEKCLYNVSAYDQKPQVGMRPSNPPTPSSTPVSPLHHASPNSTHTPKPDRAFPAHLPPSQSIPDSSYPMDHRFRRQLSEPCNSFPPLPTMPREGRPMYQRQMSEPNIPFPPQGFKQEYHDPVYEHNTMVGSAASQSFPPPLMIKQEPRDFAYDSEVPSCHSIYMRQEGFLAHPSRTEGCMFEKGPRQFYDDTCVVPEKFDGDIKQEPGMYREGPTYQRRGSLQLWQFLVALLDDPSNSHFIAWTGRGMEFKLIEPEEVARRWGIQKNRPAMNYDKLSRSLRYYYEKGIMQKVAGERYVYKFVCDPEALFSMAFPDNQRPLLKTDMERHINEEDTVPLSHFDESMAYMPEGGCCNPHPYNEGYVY
# ELF4, sequence (Q99607 whole entry): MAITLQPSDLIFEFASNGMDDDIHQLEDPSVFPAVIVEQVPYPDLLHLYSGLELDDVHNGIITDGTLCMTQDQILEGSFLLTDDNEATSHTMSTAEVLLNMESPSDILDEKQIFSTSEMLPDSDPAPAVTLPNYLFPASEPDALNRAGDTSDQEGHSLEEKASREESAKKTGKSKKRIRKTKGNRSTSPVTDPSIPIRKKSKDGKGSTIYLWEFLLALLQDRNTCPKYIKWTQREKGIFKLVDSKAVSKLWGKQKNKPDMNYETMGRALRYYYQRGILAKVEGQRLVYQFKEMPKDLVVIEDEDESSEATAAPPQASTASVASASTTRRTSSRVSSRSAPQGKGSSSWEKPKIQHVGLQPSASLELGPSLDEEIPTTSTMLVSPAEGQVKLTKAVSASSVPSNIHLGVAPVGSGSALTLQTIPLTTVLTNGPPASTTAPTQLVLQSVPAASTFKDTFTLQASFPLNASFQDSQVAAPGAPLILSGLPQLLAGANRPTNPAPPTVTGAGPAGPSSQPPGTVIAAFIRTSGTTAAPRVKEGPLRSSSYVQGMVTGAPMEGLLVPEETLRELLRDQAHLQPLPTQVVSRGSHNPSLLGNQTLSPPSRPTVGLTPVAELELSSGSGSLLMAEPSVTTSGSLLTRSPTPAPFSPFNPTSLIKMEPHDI
# CRX, sequence (O43186 whole entry): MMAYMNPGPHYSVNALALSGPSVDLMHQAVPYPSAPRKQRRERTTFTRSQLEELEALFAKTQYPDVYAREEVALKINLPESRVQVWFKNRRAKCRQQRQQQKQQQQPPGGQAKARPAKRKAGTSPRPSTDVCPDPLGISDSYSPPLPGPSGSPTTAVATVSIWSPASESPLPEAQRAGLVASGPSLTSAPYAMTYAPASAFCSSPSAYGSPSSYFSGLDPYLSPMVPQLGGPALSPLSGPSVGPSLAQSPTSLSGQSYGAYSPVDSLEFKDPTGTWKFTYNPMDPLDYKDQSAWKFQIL
# ETV5, sequence (P41161 whole entry): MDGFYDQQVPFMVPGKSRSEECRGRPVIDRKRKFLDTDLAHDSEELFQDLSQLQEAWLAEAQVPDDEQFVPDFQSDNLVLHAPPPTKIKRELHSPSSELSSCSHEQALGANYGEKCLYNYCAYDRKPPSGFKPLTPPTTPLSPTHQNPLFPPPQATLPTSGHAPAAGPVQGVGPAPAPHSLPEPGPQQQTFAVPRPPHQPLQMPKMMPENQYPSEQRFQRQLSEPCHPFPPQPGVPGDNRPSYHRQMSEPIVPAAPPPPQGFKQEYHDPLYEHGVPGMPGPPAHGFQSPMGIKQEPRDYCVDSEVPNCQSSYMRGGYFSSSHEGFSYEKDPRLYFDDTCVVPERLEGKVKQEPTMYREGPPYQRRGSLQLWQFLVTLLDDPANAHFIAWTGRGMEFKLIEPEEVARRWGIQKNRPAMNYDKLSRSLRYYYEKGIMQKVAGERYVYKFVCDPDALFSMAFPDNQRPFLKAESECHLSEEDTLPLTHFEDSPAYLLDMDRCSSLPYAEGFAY
# ETV6, sequence (P41212 whole entry): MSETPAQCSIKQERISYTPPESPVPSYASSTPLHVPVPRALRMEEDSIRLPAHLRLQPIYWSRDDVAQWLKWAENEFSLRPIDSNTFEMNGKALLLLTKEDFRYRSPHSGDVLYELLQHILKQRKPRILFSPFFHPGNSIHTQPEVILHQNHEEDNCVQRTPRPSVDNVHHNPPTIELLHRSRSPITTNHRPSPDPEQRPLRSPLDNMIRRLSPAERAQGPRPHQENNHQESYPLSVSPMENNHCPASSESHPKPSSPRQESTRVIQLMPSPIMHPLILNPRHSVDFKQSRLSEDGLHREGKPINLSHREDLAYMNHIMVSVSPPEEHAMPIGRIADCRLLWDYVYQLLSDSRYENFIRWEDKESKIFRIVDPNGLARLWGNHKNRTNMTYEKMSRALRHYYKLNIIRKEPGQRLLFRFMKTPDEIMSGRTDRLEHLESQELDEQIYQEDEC
sequence,measurement,setting,value
GCTTCT,binding signal,FEV,"1.41 fold enrichment (6-mer frequency, TF over GST control)"
same,binding signal,ETV5,"1.57 fold enrichment (6-mer frequency, TF over GST control)"
same,binding signal,HSF1,"2.32 fold enrichment (6-mer frequency, TF over GST control)"
same,binding signal,SPIC,"1.48 fold enrichment (6-mer frequency, TF over GST control)"
same,binding signal,ELF4,"1.6 fold enrichment (6-mer frequency, TF over GST control)"
same,binding signal,ELK4,"1.4 fold enrichment (6-mer frequency, TF over GST control)"
same,binding signal,ETV2,"1.46 fold enrichment (6-mer frequency, TF over GST control)"
same,binding signal,ELF3,"1.25 fold enrichment (6-mer frequency, TF over GST control)"
same,binding signal,CRX,"1.81 fold enrichment (6-mer frequency, TF over GST control)"
same,binding signal,ETV1,"1.42 fold enrichment (6-mer frequency, TF over GST control)"
same,binding signal,ERF,"1.64 fold enrichment (6-mer frequency, TF over GST control)"
same,binding signal,ETV3L,"1.37 fold enrichment (6-mer frequency, TF over GST control)"
same,binding signal,ETS2,"1.5 fold enrichment (6-mer frequency, TF over GST control)"
same,binding signal,SPDEF,"1.34 fold enrichment (6-mer frequency, TF over GST control)"
same,binding signal,ETV7,"1.43 fold enrichment (6-mer frequency, TF over GST control)"
same,binding signal,ELF5,"1.56 fold enrichment (6-mer frequency, TF over GST control)"
same,binding signal,ETV3,"1.4 fold enrichment (6-mer frequency, TF over GST control)"
same,binding signal,ETV6,"1.45 fold enrichment (6-mer frequency, TF over GST control)"
